Experimental data from paper PMC5540273 (PLoS ONE, 2017).

test system: JAK1(JH1domain-catalytic); settings: concentration: 1 μM, replicates: in singlicate; n = 1
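Further: KINOMEscan kinase panel screen.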

SMILES | %Inh [%]
COc1cc2ncn(-c3cc(OCc4ccncc4)c(C(N)=O)s3)c2cc1OC [GSK336313] | 6
OCCCNc1nccc(-c2c(-c3cccc(C(F)(F)F)c3)nn3cc(C(F)(F)F)ccc23)n1 [GW630813] | 14
Cc1ccc(Oc2ccc(Nc3ncnc4cc[nH]c34)cc2C)cn1 | 0
COc1cc(Nc2nccc(N3CCC(NC(=O)C(C)c4ccc(Cl)cc4)C3)n2)cc(OC)c1OC (stereo not drawn) [GSK1379757] | 20
Nc1nc(N)c2nc(-c3ccccc3)[nH]c2n1 [SKF-12778] | 11
COc1cc(OC)cc(-c2cc3cnc(N)nc3nc2NC(=O)NC(C)(C)C)c1 | 0
COc1cc2nccc(Nc3cccc(Oc4ccccc4)c3)c2cc1OC.Cl [GW284543] | 0
CCn1c(-c2ccoc2)nc2cnccc21 [SB-733887] | 9
CCn1c(-c2nonc2N)nc2ccccc21 [SB-693162/GW549034] | 8
COC(=O)c1c(-c2ccccc2)c2cc(C)ccc2c(=O)n1Cc1ccccc1 | 0
CCCNC(=O)Nc1ccc(Oc2ncnc3ccn(C)c23)cc1 | 17
COc1ccc(-c2coc3ccc(-c4nnc(SCc5cccc(C#N)c5)o4)cc23)cc1 | 22
CCC(=O)c1c(-c2ccccc2)c2cc(Cl)ccc2c(=O)n1Cc1cc(S(C)(=O)=O)n(CC(F)F)n1 | 2
CN1C(=O)C(Nc2ccccc2)=C(c2ccccc2)C1=O [SB-300079] | 0
Cc1ccccc1COc1cc(-n2cnc3cc(Cl)ccc32)sc1C(N)=O [GW813349] | 0
COc1cc2ncn(-c3cc(OCCCc4ccccc4)c(C(N)=O)s3)c2cc1OC [GSK205189] | 0
COc1cc2ncn(-c3cc(OCc4ccncc4Br)c(C(N)=O)s3)c2cc1OC [GW854278] | 0
O=C1NC(=O)C(c2ccccc2)=C1Nc1cccc(O)c1 [SB-390534] | 0

SMILES | %Inh [%]
Cc1cccc(-c2nc(Nc3ccc4c(cnn4C)c3)c3ccccc3n2)n1 [GW876731] | 15
COc1ccc(CNC(=O)NC2CCN(c3ccnc(Nc4ccc(F)cc4)n3)C2)cc1 (stereo not drawn) [GSK1379706] | 13
O=C(NCCNc1ccnc(Nc2ccc(F)cc2)n1)Nc1ccc2c(c1)OCO2 [GSK1379882] | 12
CCS(=O)(=O)c1ccc(OC)c(Nc2ncc(-c3ccc(F)cc3)o2)c1.Cl [GW591947] | 11
COC(=O)c1c(-c2ccccc2)c2cc(Br)ccc2c(=O)n1Cc1ccc(NC(=O)CCC(=O)O)cc1 | 5
O=C(Nc1n[nH]c2cc(-c3ccccc3F)ccc12)C1CC1 [SB-733371] | 0
Cc1nn2c(=O)cc(N3CCOCC3)nc2n1Cc1cccc(Cl)c1Cl [GSK2342769] | 10
O=c1cc(N2CCOCC2)nc2n(Cc3ccc(F)c(Cl)c3)ccn12 [GSK2297099] | 19
Cc1nnc(-c2ccc(C)c(-c3ccc(C(=O)O)cc3)c2)o1 [GW608005] | 3
Cc1c(Cn2c(C)nn3c(=O)cc(N4CCO[C@H](C)C4)nc23)cccc1C(F)(F)F [GSK2373690] | 21
Nc1ncnc2c1ncn2-c1cccc(F)c1 [SKF-97560] | 10
Nc1ncnc2c1ncn2-c1ccc(Cl)cc1 [AH2635] | 2
CC(C)(C)c1ccc(C(=O)Nc2cn3cc(-c4ccccc4)ccc3n2)cc1 | 12
Nc1nc(-c2ccccc2F)c(-c2ccnc3ccccc23)s1 [GW560459] | 18
CCC(=O)c1c(-c2ccccc2)c2cc(Cl)ccc2c(=O)n1Cc1cc(C(=O)NC2CC2)n(C)n1 | 10
CCS(=O)c1ccc(-c2coc3ccc(-c4nnc(C)o4)cc23)cc1 (stereo not drawn) | 1
COc1ccc(-c2cc3c(C)nc(N)nc3n([C@H]3CC[C@H](OCCO)CC3)c2=O)cn1 | 0
O=C(Nc1ccc2c(c1)OCO2)NC1CCN(c2ccnc(NCc3ccc(F)cc3)n2)CC1 [GSK1379859] | 7

test system: JAK1(JH2domain-pseudokinase); settings: concentration: 1 μM, replicates: in singlicate; n = 1

SMILES | %Inh [%]
COc1cc2ncn(-c3cc(OCc4ccncc4)c(C(N)=O)s3)c2cc1OC [GSK336313] | 0
OCCCNc1nccc(-c2c(-c3cccc(C(F)(F)F)c3)nn3cc(C(F)(F)F)ccc23)n1 [GW630813] | 0
Cc1ccc(Oc2ccc(Nc3ncnc4cc[nH]c34)cc2C)cn1 | 24
COc1cc(Nc2nccc(N3CCC(NC(=O)C(C)c4ccc(Cl)cc4)C3)n2)cc(OC)c1OC (stereo not drawn) [GSK1379757] | 0
Nc1nc(N)c2nc(-c3ccccc3)[nH]c2n1 [SKF-12778] | 84
COc1cc(OC)cc(-c2cc3cnc(N)nc3nc2NC(=O)NC(C)(C)C)c1 | 0
COc1cc2nccc(Nc3cccc(Oc4ccccc4)c3)c2cc1OC.Cl [GW284543] | 1
CCn1c(-c2ccoc2)nc2cnccc21 [SB-733887] | 65
CCn1c(-c2nonc2N)nc2ccccc21 [SB-693162/GW549034] | 0
COC(=O)c1c(-c2ccccc2)c2cc(C)ccc2c(=O)n1Cc1ccccc1 | 0
CCCNC(=O)Nc1ccc(Oc2ncnc3ccn(C)c23)cc1 | 0
COc1ccc(-c2coc3ccc(-c4nnc(SCc5cccc(C#N)c5)o4)cc23)cc1 | 36
CCC(=O)c1c(-c2ccccc2)c2cc(Cl)ccc2c(=O)n1Cc1cc(S(C)(=O)=O)n(CC(F)F)n1 | 0
CN1C(=O)C(Nc2ccccc2)=C(c2ccccc2)C1=O [SB-300079] | 33
Cc1ccccc1COc1cc(-n2cnc3cc(Cl)ccc32)sc1C(N)=O [GW813349] | 20
COc1cc2ncn(-c3cc(OCCCc4ccccc4)c(C(N)=O)s3)c2cc1OC [GSK205189] | 0
COc1cc2ncn(-c3cc(OCc4ccncc4Br)c(C(N)=O)s3)c2cc1OC [GW854278] | 19
O=C1NC(=O)C(c2ccccc2)=C1Nc1cccc(O)c1 [SB-390534] | 17

SMILES | %Inh [%]
Cc1cccc(-c2nc(Nc3ccc4c(cnn4C)c3)c3ccccc3n2)n1 [GW876731] | 16
COc1ccc(CNC(=O)NC2CCN(c3ccnc(Nc4ccc(F)cc4)n3)C2)cc1 (stereo not drawn) [GSK1379706] | 0
O=C(NCCNc1ccnc(Nc2ccc(F)cc2)n1)Nc1ccc2c(c1)OCO2 [GSK1379882] | 3
CCS(=O)(=O)c1ccc(OC)c(Nc2ncc(-c3ccc(F)cc3)o2)c1.Cl [GW591947] | 0
COC(=O)c1c(-c2ccccc2)c2cc(Br)ccc2c(=O)n1Cc1ccc(NC(=O)CCC(=O)O)cc1 | 0
O=C(Nc1n[nH]c2cc(-c3ccccc3F)ccc12)C1CC1 [SB-733371] | 17
Cc1nn2c(=O)cc(N3CCOCC3)nc2n1Cc1cccc(Cl)c1Cl [GSK2342769] | 0
O=c1cc(N2CCOCC2)nc2n(Cc3ccc(F)c(Cl)c3)ccn12 [GSK2297099] | 0
Cc1nnc(-c2ccc(C)c(-c3ccc(C(=O)O)cc3)c2)o1 [GW608005] | 0
Cc1c(Cn2c(C)nn3c(=O)cc(N4CCO[C@H](C)C4)nc23)cccc1C(F)(F)F [GSK2373690] | 0
Nc1ncnc2c1ncn2-c1cccc(F)c1 [SKF-97560] | 12
Nc1ncnc2c1ncn2-c1ccc(Cl)cc1 [AH2635] | 0
CC(C)(C)c1ccc(C(=O)Nc2cn3cc(-c4ccccc4)ccc3n2)cc1 | 42
Nc1nc(-c2ccccc2F)c(-c2ccnc3ccccc23)s1 [GW560459] | 0
CCC(=O)c1c(-c2ccccc2)c2cc(Cl)ccc2c(=O)n1Cc1cc(C(=O)NC2CC2)n(C)n1 | 3
CCS(=O)c1ccc(-c2coc3ccc(-c4nnc(C)o4)cc23)cc1 (stereo not drawn) | 20
COc1ccc(-c2cc3c(C)nc(N)nc3n([C@H]3CC[C@H](OCCO)CC3)c2=O)cn1 | 22
O=C(Nc1ccc2c(c1)OCO2)NC1CCN(c2ccnc(NCc3ccc(F)cc3)n2)CC1 [GSK1379859] | 0
